Experimental data from the supplement of paper PMC9262897, “Low-cost anti-mycobacterial drug discovery using engineered E. coli” (Nature Communications, 2022).
Where a name gives a salt, the structure may show the parent alone. ± gives the standard deviation of the averaged measurements.

Assays:
Assay in all cases: growth (OD600 after 10 h); higher = more growth (less inhibition)
[1] = tested on: E. coli TESEC Alr+ wild-type control; conditions: compound 0.1 mM; raw OD600 reference: median of DMSO wells 0.241, cell-free background 0.041
Method: (§1)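 TESEC Mtb Alr E. coli, or the Alr+ wild-type control, in 384-well plates with Prestwick library compounds at 0.1 mM and 1% DMSO, across arabinose induction levels of 1E3 to 1E7 nM. Growth is read as OD600 after 10 h at 37 °C in triplicate biological replicates.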

E. coli TESEC Mtb Alr [2] = conditions: compound 0.1 mM
Method: as §1

E. coli TESEC Mtb Asd = conditions: compound 0.1 mM
Method: (§2)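 TESEC E. coli strains in which the native enzyme is deleted and replaced by arabinose-inducible Mtb Asd, DapB, CysH or TrpD, each grown in its selective medium. Strains were screened against the Prestwick library at 0.1 mM and 1% DMSO in 384-well format at low and high arabinose induction. Growth is read as OD600 after 10 h in triplicate.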

E. coli TESEC Mtb DapB = conditions: compound 0.1 mM
Method: as §2

[3] = tested on: E. coli TESEC Alr+ wild-type control; conditions: compound 0.1 mM; raw OD600 reference: median of DMSO wells 0.49, cell-free background 0.052
Method: (§3)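 TESEC Mtb Alr E. coli (ΔaraC ΔtolC ΔentC Δalr ΔdadX, arabinose-inducible Mtb Alr) or the Alr+ wild-type control strain, grown in defined M9-fructose medium without D-alanine in 96-well plates with Prestwick library compounds at 0.1 mM and 1% DMSO. Low Alr induction is 0.1 µM arabinose and high induction is 10 mM arabinose.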

E. coli TESEC Mtb Alr [4] = conditions: compound 0.1 mM; remark: listed apart in the source
Method: as §3

[5] = arabinose 1000 nM, raw OD600 reference: median of DMSO wells 0.294, cell-free background 0.041
[6] = arabinose 10000 nM, raw OD600 reference: median of DMSO wells 0.264, cell-free background 0.041
[7] = arabinose 100000 nM, raw OD600 reference: median of DMSO wells 0.201, cell-free background 0.041
[8] = arabinose 1000000 nM, raw OD600 reference: median of DMSO wells 0.193, cell-free background 0.041
[9] = arabinose 10000000 nM, raw OD600 reference: median of DMSO wells 0.146, cell-free background 0.041
[10] = arabinose induction (level): High, raw OD600 reference: median of DMSO wells 0.331, cell-free background 0.041
[11] = arabinose induction (level): Low, raw OD600 reference: median of DMSO wells 0.417, cell-free background 0.041
[12] = arabinose induction (level): High, raw OD600 reference: median of DMSO wells […], cell-free background 0.041
[13] = arabinose induction (level): Low, raw OD600 reference: median of DMSO wells 0.227, cell-free background 0.041
[14] = arabinose 100 nM, raw OD600 reference: median of DMSO wells 0.413, cell-free background 0.052
[15] = arabinose 10000000 nM, raw OD600 reference: median of DMSO wells […], cell-free background 0.052

Row | Compound | growth [1] | growth (E. coli TESEC Mtb Alr [2]; [5]) | growth (E. coli TESEC Mtb Alr [2]; [6]) | growth (E. coli TESEC Mtb Alr [2]; [7]) | growth (E. coli TESEC Mtb Alr [2]; [8]) | growth (E. coli TESEC Mtb Alr [2]; [9]) | growth (E. coli TESEC Mtb Asd; [10]) | growth (E. coli TESEC Mtb Asd; [11]) | growth (E. coli TESEC Mtb DapB; [12]) | growth (E. coli TESEC Mtb DapB; [13]) | growth [3] | growth (E. coli TESEC Mtb Alr [4]; [14]) | growth (E. coli TESEC Mtb Alr [4]; [15])
1 | CCC(=O)O[C@@H](O[P@](=O)(CCCCc1ccccc1)CC(=O)N1C[C@H](C2CCCCC2)C[C@H]1C(=O)O)C(C)C [Fosinopril] | 0.221 ± 0.007 | 0.33 ± 0.0063 | 0.25 ± 0.015 | 0.281 ± 0.018 | 0.0879 ± 0.0031 | 0.154 ± 0.0039 | 0.185 ± 0.013 | 0.351 ± 0.065 | 0.165 ± 0.0076 | 0.226 ± 0.017 | 0.508 ± 0.076 | 0.334 ± 0.044 | 0.0696 ± 0.00091
2 | COc1cc2c(cc1OC)C(=O)C(CC1CCN(Cc3ccccc3)CC1)C2 (stereo unspecified) [Donepezil hydrochloride] | 0.168 ± 0.0034 | 0.251 ± 0.0063 | 0.259 ± 0.0054 | 0.158 ± 0.0035 | 0.174 ± 0.013 | 0.142 ± 0.0099 | 0.234 ± 0.039 | 0.4033 ± 0.0016 | 0.167 ± 0.021 | 0.199 ± 0.039 | 0.56 ± 0.055 | 0.404 ± 0.011 | 0.325 ± 0.0069
3 | COc1ccc2c(c1)C(=O)N(CCc1ccc(S(=O)(=O)NC(=O)NC3CCCCC3)cc1)C(=O)C2(C)C [Gliquidone] | 0.06 ± 0.018 | 0.0483 ± 0.0024 | 0.04083 ± 0.00021 | 0.0728 ± 0.0039 | 0.0491 ± 0.00068 | 0.119 ± 0.0032 | 0.126 ± 0.027 | 0.0965 ± 0.065 | 0.157 ± 0.015 | 0.173 ± 0.0091 | 0.0675 ± 0.001 | 0.108 ± 0.046 | 0.116 ± 0.0081
4 | COC(=O)[C@@H]1[C@H]2C[C@H]3c4[nH]c5ccccc5c4CCN3C[C@@H]2CC[C@@H]1O [Yohimbine hydrochloride] | 0.217 ± 0.0081 | 0.28 ± 0.007 | 0.265 ± 0.0075 | 0.176 ± 0.011 | 0.142 ± 0.0078 | 0.142 ± 0.0022 | 0.163 ± 0.031 | 0.318 ± 0.074 | 0.166 ± 0.01 | 0.19 ± 0.012 | 0.525 ± 0.13 | 0.409 ± 0.011 | 0.343 ± 0.031
5 | OC(CCN1CCCC1)(c1ccccc1)C1CCCCC1 (stereo unspecified) [Procyclidine hydrochloride] | 0.206 ± 0.018 | 0.297 ± 0.018 | 0.266 ± 0.0065 | 0.194 ± 0.011 | 0.163 ± 0.0092 | 0.148 ± 0.0059 | 0.314 ± 0.14 | 0.473 ± 0.055 | 0.177 ± 0.026 | 0.245 ± 0.033 | 0.573 ± 0.041 | 0.412 ± 0.009 | 0.317 ± 0.0092
6 | CC(=O)Oc1cc(C(F)(F)F)ccc1C(=O)O [Triflusal] | 0.224 ± 0.0053 | 0.275 ± 0.0064 | 0.259 ± 0.0086 | 0.186 ± 0.019 | 0.177 ± 0.0042 | 0.14 ± 0.004 | 0.218 ± 0.009 | 0.367 ± 0.082 | 0.207 ± 0.0034 | 0.206 ± 0.015 | 0.555 ± 0.033 | 0.376 ± 0.011 | 0.315 ± 0.011
7 | CNCCCC12CCC(c3ccccc31)c1ccccc12 [Maprotiline hydrochloride] | 0.269 ± 0.0086 | 0.256 ± 0.016 | 0.276 ± 0.0088 | 0.246 ± 0.032 | 0.134 ± 0.0037 | 0.169 ± 0.0019 | 0.197 ± 0.0097 | 0.164 ± 0.016 | 0.1849 ± 0.0011 | 0.211 ± 0.011 | 0.589 ± 0.072 | 0.41 ± 0.0086 | 0.28 ± 0.013
8 | O=C(O)COCCN1CCN(C(c2ccccc2)c2ccc(Cl)cc2)CC1 (stereo unspecified) [Cetirizine dihydrochloride] | 0.21 ± 0.0098 | 0.275 ± 0.0074 | 0.25 ± 0.006 | 0.218 ± 0.017 | 0.183 ± 0.0077 | 0.14 ± 0.0034 | 0.223 ± 0.017 | 0.273 ± 0.045 | 0.168 ± 0.013 | 0.199 ± 0.019 | 0.655 ± 0.047 | 0.41 ± 0.014 | 0.349 ± 0.022
9 | Cc1ncc([N+](=O)[O-])n1CCO [Metronidazole] | 0.244 ± 0.0028 | 0.291 ± 0.014 | 0.264 ± 0.0049 | 0.221 ± 0.036 | 0.177 ± 0.0036 | 0.144 ± 0.0031 | 0.378 ± 0.03 | 0.378 ± 0.013 | 0.202 ± 0.015 | 0.264 ± 0.052 | 0.426 ± 0.033 | 0.394 ± 0.021 | 0.347 ± 0.038
10 | CNCCCN1c2ccccc2CCc2ccccc21 [Desipramine hydrochloride] | 0.184 ± 0.0044 | 0.228 ± 0.021 | 0.275 ± 0.013 | 0.199 ± 0.021 | 0.1277 ± 0.00069 | 0.168 ± 0.0031 | 0.157 ± 0.011 | 0.222 ± 0.03 | 0.171 ± 0.014 | 0.202 ± 0.0094 | 0.578 ± 0.053 | 0.403 ± 0.01 | 0.287 ± 0.011
11 | CN(C)CCCN1c2ccccc2Sc2ccccc21 [Promazine hydrochloride] | 0.189 ± 0.0053 | 0.227 ± 0.011 | 0.2724 ± 0.002 | 0.192 ± 0.01 | 0.129 ± 0.0026 | 0.158 ± 0.004 | 0.187 ± 0.03 | 0.261 ± 0.023 | 0.195 ± 0.017 | 0.254 ± 0.033 | 0.523 ± 0.031 | 0.415 ± 0.0068 | 0.273 ± 0.0038
12 | O=C(O)/C=C/c1ccc(Cn2ccnc2)cc1 [Ozagrel hydrochloride] | 0.229 ± 0.006 | 0.268 ± 0.019 | 0.263 ± 0.0041 | 0.197 ± 0.025 | 0.179 ± 0.0082 | 0.143 ± 0.0023 | 0.248 ± 0.03 | 0.422 ± 0.035 | 0.176 ± 0.0061 | 0.207 ± 0.023 | 0.482 ± 0.076 | 0.397 ± 0.017 | 0.372 ± 0.014
13 | CCc1cccc(CC)c1NC(=O)CN(CC(=O)O)CC(=O)O [Etifenin] | 0.2457 ± 0.00078 | 0.295 ± 0.011 | 0.276 ± 0.0042 | 0.231 ± 0.012 | 0.192 ± 0.011 | 0.146 ± 0.0052 | 0.29 ± 0.033 | 0.375 ± 0.09 | 0.179 ± 0.015 | 0.196 ± 0.003 | 0.603 ± 0.11 | 0.412 ± 0.012 | 0.338 ± 0.017
14 | Clc1ccc(Nc2nnc(Cc3ccncc3)c3ccccc23)cc1 [Vatalanib] | 0.104 ± 0.031 | 0.0967 ± 0.038 | 0.0476 ± 0.003 | 0.0763 ± 0.0031 | 0.0489 ± 0.0002 | 0.0787 ± 0.0014 | 0.112 ± 0.017 | 0.0893 ± 0.021 | 0.203 ± 0.081 | 0.15 ± 0.015 | 0.514 ± 0.0082 | 0.303 ± 0.17 | 0.0605 ± 0.0043
15 | O=C(NCCO[N+](=O)[O-])c1cccnc1 [Nicorandil] | 0.2587 ± 0.0024 | 0.3 ± 0.021 | 0.286 ± 0.0046 | 0.208 ± 0.025 | 0.213 ± 0.0045 | 0.153 ± 0.0067 | 0.362 ± 0.039 | 0.377 ± 0.057 | 0.191 ± 0.0086 | 0.209 ± 0.023 | 0.481 ± 0.072 | 0.4153 ± 0.002 | 0.3332 ± 0.001
16 | N=C(NCCCCCCNC(=N)NC(=N)Nc1ccc(Cl)cc1)NC(=N)Nc1ccc(Cl)cc1 [Chlorhexidine] | 0.04463 ± 0.00035 | 0.0435 ± 0.00051 | 0.0456 ± 0.003 | 0.0447 ± 0.0014 | 0.04363 ± 0.00015 | 0.0449 ± 0.0005 | 0.0592 ± 0.0021 | 0.0584 ± 0.0011 | 0.0506 ± 0.0011 | 0.0542 ± 0.0085 | 0.0486 ± 0.0014 | 0.04807 ± 5.8e-05 | 0.054 ± 0.0013
17 | Cc1c(Cl)cccc1Nc1ccccc1C(=O)O [Tolfenamic acid] | 0.0444 ± 0.0007 | 0.0448 ± 0.0007 | 0.0413 ± 0.0001 | 0.0477 ± 0.0013 | 0.0424 ± 0.00053 | 0.0598 ± 0.0014 | 0.0513 ± 0.0022 | 0.052 ± 0.004 | 0.0686 ± 0.0054 | 0.0876 ± 0.044 | 0.0743 ± 0.0023 | 0.0964 ± 0.065 | 0.0536 ± 0.0002
